Test results from PMC7862700, “An all-to-all approach to the identification of sequence-specific readers for epigenetic DNA modifications on cytosine”.

Assays:
Assay in all cases: DAPPL (digital affinity profiling via proximity ligation, sequencing); 10 mM Tris-HCl pH 7.5, 50 mM NaCl, 1 mM DTT, 4% glycerol, room temperature, 30 min; GST-TFs on glutathione beads, 16-mer random dsDNA library, 0.1% formaldehyde crosslink after washing; high values mean tight binding
Conditions in all cases: protein: recombinant; tags: N-terminal GST; dsDNA, one strand shown
ERF = biological target: T1, ERF (Homo sapiens, UniProt P50548 1-548)
T1 sequence: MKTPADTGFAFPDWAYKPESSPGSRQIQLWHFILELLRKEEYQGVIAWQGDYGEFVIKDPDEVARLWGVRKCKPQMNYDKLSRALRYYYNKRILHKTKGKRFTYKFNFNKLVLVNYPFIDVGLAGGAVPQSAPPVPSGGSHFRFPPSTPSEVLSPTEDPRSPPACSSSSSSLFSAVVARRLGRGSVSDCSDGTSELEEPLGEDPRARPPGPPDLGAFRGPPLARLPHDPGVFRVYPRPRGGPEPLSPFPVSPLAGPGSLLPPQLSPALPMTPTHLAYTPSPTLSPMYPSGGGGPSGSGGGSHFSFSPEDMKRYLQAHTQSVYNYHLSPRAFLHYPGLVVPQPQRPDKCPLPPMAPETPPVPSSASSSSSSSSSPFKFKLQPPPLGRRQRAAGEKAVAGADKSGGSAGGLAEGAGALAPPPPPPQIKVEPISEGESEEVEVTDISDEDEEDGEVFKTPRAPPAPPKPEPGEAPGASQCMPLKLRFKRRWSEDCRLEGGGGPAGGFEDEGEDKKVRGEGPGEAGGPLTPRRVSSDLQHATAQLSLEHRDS
Method in brief: (§1)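 After expression in yeast as GST fusions, human transcription factors were bound to glutathione beads, DNA-barcoded and mixed with a tag-only sample. The pools were incubated with 200 nmole of a 16-mer random double-stranded DNA library in Tris/NaCl/DTT/glycerol buffer (30 min, room temperature), washed and crosslinked with 0.1% formaldehyde. Proximity ligation with BsaI/T4 ligase ran for 1 h at 37 °C, before PCR amplification and sequencing on an Illumina NextSeq500. Binding signal is a hexamer's read frequency for a factor divided by its frequency for the tag-only sample.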

ETV3L = biological target: T2, ETV3L (Homo sapiens, UniProt Q6ZN32 1-361)
T2 sequence: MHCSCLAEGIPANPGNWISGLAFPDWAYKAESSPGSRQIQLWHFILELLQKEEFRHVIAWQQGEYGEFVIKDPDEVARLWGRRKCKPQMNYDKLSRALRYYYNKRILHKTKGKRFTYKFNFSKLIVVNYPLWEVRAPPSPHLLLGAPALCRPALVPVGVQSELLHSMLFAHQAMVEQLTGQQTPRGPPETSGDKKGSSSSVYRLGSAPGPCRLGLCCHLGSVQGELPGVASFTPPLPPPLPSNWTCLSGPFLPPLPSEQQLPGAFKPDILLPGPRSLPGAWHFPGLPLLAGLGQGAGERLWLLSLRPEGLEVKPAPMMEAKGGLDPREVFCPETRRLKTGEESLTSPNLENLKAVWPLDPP
Method in brief: as §1

ETS2 = biological target: T3, ETS2 (Homo sapiens, UniProt P15036 1-469)
T3 sequence: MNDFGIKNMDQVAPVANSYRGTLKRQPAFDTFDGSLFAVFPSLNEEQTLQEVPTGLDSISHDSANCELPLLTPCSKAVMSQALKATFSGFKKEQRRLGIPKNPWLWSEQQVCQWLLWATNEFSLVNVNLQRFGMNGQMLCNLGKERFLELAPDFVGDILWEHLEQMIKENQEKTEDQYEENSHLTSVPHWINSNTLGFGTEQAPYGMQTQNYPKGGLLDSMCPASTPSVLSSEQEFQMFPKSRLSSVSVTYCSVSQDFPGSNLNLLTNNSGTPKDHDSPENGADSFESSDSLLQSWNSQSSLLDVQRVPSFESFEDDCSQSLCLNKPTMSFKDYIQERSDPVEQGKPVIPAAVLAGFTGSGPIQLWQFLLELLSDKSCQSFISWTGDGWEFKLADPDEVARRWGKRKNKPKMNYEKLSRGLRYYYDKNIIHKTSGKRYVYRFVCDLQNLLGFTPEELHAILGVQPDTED
Method in brief: as §1

SPDEF = biological target: T4, SPDEF (Homo sapiens, UniProt O95238 1-335)
T4 sequence: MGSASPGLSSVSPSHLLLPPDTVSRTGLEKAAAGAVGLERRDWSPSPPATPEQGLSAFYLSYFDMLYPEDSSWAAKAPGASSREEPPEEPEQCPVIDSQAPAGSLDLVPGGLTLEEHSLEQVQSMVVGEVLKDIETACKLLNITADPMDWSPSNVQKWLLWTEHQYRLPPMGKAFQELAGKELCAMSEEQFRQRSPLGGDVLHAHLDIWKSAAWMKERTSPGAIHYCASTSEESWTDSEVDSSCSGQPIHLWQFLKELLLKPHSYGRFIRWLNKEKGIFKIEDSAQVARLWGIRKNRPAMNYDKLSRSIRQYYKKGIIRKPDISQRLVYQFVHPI
Method in brief: as §1

ETV7 = biological target: T5, ETV7 (Homo sapiens, UniProt Q9Y603 1-341)
T5 sequence: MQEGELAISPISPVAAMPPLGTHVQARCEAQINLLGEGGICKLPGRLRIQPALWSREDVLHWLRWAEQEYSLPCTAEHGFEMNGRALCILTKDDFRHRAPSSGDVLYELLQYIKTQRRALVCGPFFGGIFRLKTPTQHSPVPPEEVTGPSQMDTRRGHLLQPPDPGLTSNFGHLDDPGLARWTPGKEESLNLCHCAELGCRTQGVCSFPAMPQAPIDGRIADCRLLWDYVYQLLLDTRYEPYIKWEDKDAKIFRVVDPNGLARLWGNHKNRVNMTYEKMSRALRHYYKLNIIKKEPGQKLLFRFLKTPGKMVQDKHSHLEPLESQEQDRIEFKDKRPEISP
Method in brief: as §1

ELF5 = biological target: T6, ELF5 (Homo sapiens, UniProt Q9UKW6-2 1-255)
T6 sequence: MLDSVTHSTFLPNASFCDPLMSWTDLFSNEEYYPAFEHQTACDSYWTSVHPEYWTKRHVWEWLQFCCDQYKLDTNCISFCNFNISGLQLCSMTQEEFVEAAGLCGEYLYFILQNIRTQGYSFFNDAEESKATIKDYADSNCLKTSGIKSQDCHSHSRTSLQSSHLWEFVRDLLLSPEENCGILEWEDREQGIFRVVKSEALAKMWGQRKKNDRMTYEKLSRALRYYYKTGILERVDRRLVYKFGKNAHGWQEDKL
Method in brief: as §1

ETV3 = biological target: T7, ETV3 (Homo sapiens, UniProt P41162-2 1-143)
T7 sequence: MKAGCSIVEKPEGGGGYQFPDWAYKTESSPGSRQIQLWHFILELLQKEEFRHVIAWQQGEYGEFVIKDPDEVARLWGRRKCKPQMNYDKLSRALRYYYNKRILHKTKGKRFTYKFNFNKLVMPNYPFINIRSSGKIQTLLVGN
Method in brief: as §1

ETV6 = ETV6 (Homo sapiens, UniProt P41212 1-452)
Chain of ETV6 (P41212 whole entry): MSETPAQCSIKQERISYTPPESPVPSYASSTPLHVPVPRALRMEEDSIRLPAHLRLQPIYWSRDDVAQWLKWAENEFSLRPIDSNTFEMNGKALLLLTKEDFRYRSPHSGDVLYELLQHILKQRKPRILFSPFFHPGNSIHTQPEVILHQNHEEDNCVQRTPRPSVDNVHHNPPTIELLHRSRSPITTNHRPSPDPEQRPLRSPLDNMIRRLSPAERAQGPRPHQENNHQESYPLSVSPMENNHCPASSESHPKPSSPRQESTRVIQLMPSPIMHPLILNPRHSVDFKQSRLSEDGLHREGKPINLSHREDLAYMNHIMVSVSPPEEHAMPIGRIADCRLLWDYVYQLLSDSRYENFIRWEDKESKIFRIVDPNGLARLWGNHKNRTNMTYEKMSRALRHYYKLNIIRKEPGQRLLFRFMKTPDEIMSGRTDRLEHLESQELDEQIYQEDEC
Method in brief: as §1

Sequence	binding signal (ERF)	binding signal (ETV3L)	binding signal (ETS2)	binding signal (SPDEF)	binding signal (ETV7)	binding signal (ELF5)	binding signal (ETV3)	binding signal (ETV6)
ATTTCT	1.35 fold enrichment (6-mer frequency, TF over GST control)	1.49 fold enrichment (6-mer frequency, TF over GST control)	1.54 fold enrichment (6-mer frequency, TF over GST control)	1.4 fold enrichment (6-mer frequency, TF over GST control)	1.47 fold enrichment (6-mer frequency, TF over GST control)	1.5 fold enrichment (6-mer frequency, TF over GST control)	1.42 fold enrichment (6-mer frequency, TF over GST control)	1.39 fold enrichment (6-mer frequency, TF over GST control)
GTATCC	1.77 fold enrichment (6-mer frequency, TF over GST control)	1.81 fold enrichment (6-mer frequency, TF over GST control)	1.84 fold enrichment (6-mer frequency, TF over GST control)	3.14 fold enrichment (6-mer frequency, TF over GST control)	1.69 fold enrichment (6-mer frequency, TF over GST control)	2.1 fold enrichment (6-mer frequency, TF over GST control)	2.03 fold enrichment (6-mer frequency, TF over GST control)	1.79 fold enrichment (6-mer frequency, TF over GST control)
TTTTCC	1.65 fold enrichment (6-mer frequency, TF over GST control)	1.71 fold enrichment (6-mer frequency, TF over GST control)	1.69 fold enrichment (6-mer frequency, TF over GST control)	1.67 fold enrichment (6-mer frequency, TF over GST control)	1.78 fold enrichment (6-mer frequency, TF over GST control)	2.37 fold enrichment (6-mer frequency, TF over GST control)	1.82 fold enrichment (6-mer frequency, TF over GST control)	2.08 fold enrichment (6-mer frequency, TF over GST control)
CTAGCT	1.21 fold enrichment (6-mer frequency, TF over GST control)	1.29 fold enrichment (6-mer frequency, TF over GST control)	1.25 fold enrichment (6-mer frequency, TF over GST control)	1.27 fold enrichment (6-mer frequency, TF over GST control)	1.33 fold enrichment (6-mer frequency, TF over GST control)	1.27 fold enrichment (6-mer frequency, TF over GST control)	1.24 fold enrichment (6-mer frequency, TF over GST control)	1.32 fold enrichment (6-mer frequency, TF over GST control)
TACCAC	1.21 fold enrichment (6-mer frequency, TF over GST control)	1.26 fold enrichment (6-mer frequency, TF over GST control)	1.27 fold enrichment (6-mer frequency, TF over GST control)	1.16 fold enrichment (6-mer frequency, TF over GST control)	1.15 fold enrichment (6-mer frequency, TF over GST control)	1.29 fold enrichment (6-mer frequency, TF over GST control)	1.2 fold enrichment (6-mer frequency, TF over GST control)	1.21 fold enrichment (6-mer frequency, TF over GST control)
GTATTA	1.24 fold enrichment (6-mer frequency, TF over GST control)	1.04 fold enrichment (6-mer frequency, TF over GST control)	1.07 fold enrichment (6-mer frequency, TF over GST control)	1.17 fold enrichment (6-mer frequency, TF over GST control)	1.05 fold enrichment (6-mer frequency, TF over GST control)	1.02 fold enrichment (6-mer frequency, TF over GST control)	1.14 fold enrichment (6-mer frequency, TF over GST control)	1.16 fold enrichment (6-mer frequency, TF over GST control)
ATGCGA	1.16 fold enrichment (6-mer frequency, TF over GST control)	1.24 fold enrichment (6-mer frequency, TF over GST control)	1.19 fold enrichment (6-mer frequency, TF over GST control)	1.18 fold enrichment (6-mer frequency, TF over GST control)	1.28 fold enrichment (6-mer frequency, TF over GST control)	1.16 fold enrichment (6-mer frequency, TF over GST control)	1.32 fold enrichment (6-mer frequency, TF over GST control)	1.23 fold enrichment (6-mer frequency, TF over GST control)
